From PubChem BioAssay (Tox21)
Inconclusive results are not listed. Where a call stands in place of a potency, no number is given. Activity calls are given as the source filed them. Calls follow the shape of the dose curve; as a rule, active = well fitted inhibition curve with a large enough effect in the repeat runs; inconclusive = weak or mixed curves; inactive = no such curve, though single readings can be large or run the other way.

target: Cytochrome P450 2C9 (Homo sapiens) (UniProt P11712); test: Cytochrome P450 Family 2 Subfamily C Member 9 (CYP2C9) small molecule antagonists: luciferase reporter qHTS assay (AID 1671198); settings: P450-Glo CYP2C9 enzyme assay, luciferin luminescence; series mostly up to 115 µM
Sequence (P11712 whole entry, looked up): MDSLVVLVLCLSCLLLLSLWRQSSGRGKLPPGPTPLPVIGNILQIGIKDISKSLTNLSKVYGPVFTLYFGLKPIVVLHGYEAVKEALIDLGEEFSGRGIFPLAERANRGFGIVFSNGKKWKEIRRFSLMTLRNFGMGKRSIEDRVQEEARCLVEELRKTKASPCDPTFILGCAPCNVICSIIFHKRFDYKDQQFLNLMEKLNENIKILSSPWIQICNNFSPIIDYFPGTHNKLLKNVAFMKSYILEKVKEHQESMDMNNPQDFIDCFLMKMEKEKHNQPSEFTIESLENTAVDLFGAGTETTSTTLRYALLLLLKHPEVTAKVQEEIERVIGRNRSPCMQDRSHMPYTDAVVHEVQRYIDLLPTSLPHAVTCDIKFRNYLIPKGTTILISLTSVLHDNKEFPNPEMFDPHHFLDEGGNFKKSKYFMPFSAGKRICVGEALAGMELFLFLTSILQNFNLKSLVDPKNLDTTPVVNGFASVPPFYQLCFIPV
Method in brief: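 CYP2C9 activity was measured with a P450-Glo proluciferin substrate. Enzyme–substrate mix was held with compound for 10 min at room temperature, then NADPH regeneration solution was added for 1 h at 37C. Luciferin product was read as luminescence.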
Also: nearly all actives have a fitted effect of over 50% in size.
Potency is read from the fitted curve at half-maximal effect.

Structure (SMILES) | Potency | activity change, negative = inhibition
NCCc1ccn[nH]1 | inactive | –
O=C(O)/C=C/c1ccccc1 | inactive | –
COc1ccc(/C=N/NC(=O)c2ccncc2)cc1OC | 17.4 µM (active) | –
NS(=O)(=O)c1cc2c(cc1Cl)NC(C(Cl)Cl)NS2(=O)=O (centres undefined) | inactive | –
Nc1ccc(/C=C/c2ccc(N)cc2S(=O)(=O)O)c(S(=O)(=O)O)c1 | – | 3.26% [at 0.435 µM] (inactive)
Cc1c(C(C)C)c(=O)n(-c2ccccc2)n1C | inactive | –
O=C(CN1CCN(Cc2ccc3c(c2)OCO3)CC1)N1c2ccccc2Sc2ccccc21 | 15.5 µM (active) | –
COc1cc([N+](=O)[O-])ccc1N | inactive | –
Nc1ccc(S(=O)(=O)Nc2ccccn2)cc1 | inactive | –
OC(CCN1CCCCC1)(c1ccccc1)c1ccccc1 | inactive | –
CC(C)(CO)[C@@H](O)C(=O)NCCCO | inactive | –
COCC(=O)Nc1c(I)c(C(=O)NCC(O)CO)c(I)c(C(=O)N(C)CC(O)CO)c1I (centres undefined) | inactive | –
O=c1cc(O)c(Cl)c[nH]1 | inactive | –
COc1cc2c3cc1Oc1cc(ccc1O)C[C@@H]1c4c(cc(OC)c(O)c4Oc4ccc(cc4)C[C@@H]3N(C)CC2)CC[N+]1(C)C | inactive | –
O=C(/C=C/c1ccccc1)NCCO | 13.8 µM (active) | –
CCCCCCCCCCCCC1CO1 (centres undefined) | inactive | –

Structure (SMILES) | Potency | activity change, negative = inhibition
CCNC(=O)/C=C/c1cccc(Br)c1 | inactive | –
CCCCOC(=O)[C@@H](C)Oc1ccc(Oc2ccc(C(F)(F)F)cn2)cc1 | 16 µM (active) | –
NS(=O)(=O)c1cc2c(cc1Cl)NC(CC1CCCC1)NS2(=O)=O (centres undefined) | inactive | –
CCCCOC(=O)C(=O)OCCCC | inactive | –
NS(=O)(=O)c1ccc(Cl)c(S(N)(=O)=O)c1 | inactive | –
O=c1[nH]c(=O)c2[nH]c(=O)[nH]c2[nH]1 | – | 10.1% [at 10.5 µM] (inactive)
CCC1Nc2cc(Cl)c(S(N)(=O)=O)cc2S(=O)(=O)N1 (centres undefined) | inactive | –
Cc1oc(=O)oc1CN1CCN(c2cc3c(cc2F)c(=O)c(C(=O)O)c2n3C(C)S2)CC1 (centres undefined) | inactive | –
COc1cc2c(Nc3ccc(Br)cc3F)ncnc2cc1OCC1CCN(C)CC1 | inactive | –
NC(=O)C1(N2CCCCC2)CCN(CCCC(=O)c2ccc(F)cc2)CC1 | inactive | –
O=c1[nH]c(=O)c2ccccc2o1 | inactive | –
Cn1c(=O)c2c(ncn2CC2OCCO2)n(C)c1=O | inactive | –
CN[C@@H]1[C@H](O)[C@H](NC)[C@H]2O[C@@]3(O)C(=O)C[C@@H](C)O[C@H]3O[C@@H]2[C@H]1O | inactive | –
O=C(Nc1cccc(C2=NCCN2)c1)Nc1cccc(C2=NCCN2)c1 | – | 0.456% [at 23.6 µM] (inactive)
Cc1ccc(S(=O)(=O)NC(=O)NC2CCCCCCC2)cc1 | 11 µM (active) | –
NC(=O)NC(=O)Cc1ccccc1 | inactive | –

target: Cytochrome P450 1A2 (Homo sapiens) (UniProt P05177); test: Cytochrome P450 Family 1 Subfamily A Member 2 (CYP1A2) small molecule antagonists: luciferase reporter qHTS assay (AID 1671199); settings: P450-Glo CYP1A2 enzyme, luciferin luminescence, 1 h; series mostly up to 115 µM
Sequence (P05177 whole entry, looked up): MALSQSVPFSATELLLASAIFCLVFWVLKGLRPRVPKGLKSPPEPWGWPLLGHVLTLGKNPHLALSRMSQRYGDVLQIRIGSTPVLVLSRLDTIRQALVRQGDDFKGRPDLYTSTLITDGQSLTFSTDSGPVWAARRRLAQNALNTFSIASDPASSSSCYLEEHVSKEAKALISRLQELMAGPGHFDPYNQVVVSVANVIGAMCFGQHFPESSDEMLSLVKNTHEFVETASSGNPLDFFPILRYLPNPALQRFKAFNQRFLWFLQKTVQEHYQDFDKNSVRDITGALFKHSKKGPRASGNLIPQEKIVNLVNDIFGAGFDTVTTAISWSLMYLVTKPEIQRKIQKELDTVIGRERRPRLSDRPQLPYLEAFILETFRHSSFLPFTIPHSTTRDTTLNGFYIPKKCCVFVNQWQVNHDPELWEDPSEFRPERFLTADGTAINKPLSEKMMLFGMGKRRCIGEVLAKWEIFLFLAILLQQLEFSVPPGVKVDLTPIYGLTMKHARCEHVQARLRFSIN
Method in brief: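 P450-Glo CYP1A2, 1536-well qHTS: enzyme/proluciferin substrate + cpd (DMSO), 10 min RT; NADPH regen, 1 h RT; detection reagent, 20 min; luminescence, RLU.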

Structure (SMILES) | Potency | activity change, negative = inhibition
NCCc1ccn[nH]1 | inactive | –
O=C(O)/C=C/c1ccccc1 | inactive | –
NS(=O)(=O)c1cc2c(cc1Cl)NC(C(Cl)Cl)NS2(=O)=O (centres undefined) | inactive | –
Nc1ccc(/C=C/c2ccc(N)cc2S(=O)(=O)O)c(S(=O)(=O)O)c1 | – | 12.7% [at 0.435 µM] (inactive)
Cc1c(C(C)C)c(=O)n(-c2ccccc2)n1C | inactive | –
O=C(CN1CCN(Cc2ccc3c(c2)OCO3)CC1)N1c2ccccc2Sc2ccccc21 | inactive | –
COc1cc([N+](=O)[O-])ccc1N | 22.4 µM (active) | –
Nc1ccc(S(=O)(=O)Nc2ccccn2)cc1 | inactive | –
OC(CCN1CCCCC1)(c1ccccc1)c1ccccc1 | inactive | –
CC(C)(CO)[C@@H](O)C(=O)NCCCO | inactive | –
COCC(=O)Nc1c(I)c(C(=O)NCC(O)CO)c(I)c(C(=O)N(C)CC(O)CO)c1I (centres undefined) | inactive | –
O=c1cc(O)c(Cl)c[nH]1 | inactive | –
COc1cc2c3cc1Oc1cc(ccc1O)C[C@@H]1c4c(cc(OC)c(O)c4Oc4ccc(cc4)C[C@@H]3N(C)CC2)CC[N+]1(C)C | inactive | –
O=C(/C=C/c1ccccc1)NCCO | 11.5 µM (active) | –
CCCCCCCCCCCCC1CO1 (centres undefined) | inactive | –
CCNC(=O)/C=C/c1cccc(Br)c1 | 2.57 µM (active) | –

Structure (SMILES) | Potency | activity change, negative = inhibition
CCCCOC(=O)[C@@H](C)Oc1ccc(Oc2ccc(C(F)(F)F)cn2)cc1 | 20.1 µM (active) | –
CC(=O)N(CC(O)CO)c1c(I)c(C(=O)NCC(O)CO)c(I)c(C(=O)NCC(O)CO)c1I (centres undefined) | inactive | –
CNCc1ccccc1 | inactive | –
CCCCOC(=O)C(=O)OCCCC | inactive | –
NS(=O)(=O)c1ccc(Cl)c(S(N)(=O)=O)c1 | inactive | –
O=c1[nH]c(=O)c2[nH]c(=O)[nH]c2[nH]1 | – | -28.5% [at 10.5 µM] (inactive)
CCC1Nc2cc(Cl)c(S(N)(=O)=O)cc2S(=O)(=O)N1 (centres undefined) | inactive | –
Cc1oc(=O)oc1CN1CCN(c2cc3c(cc2F)c(=O)c(C(=O)O)c2n3C(C)S2)CC1 (centres undefined) | inactive | –
COc1cc2c(Nc3ccc(Br)cc3F)ncnc2cc1OCC1CCN(C)CC1 | 30.9 µM (active) | –
NC(=O)C1(N2CCCCC2)CCN(CCCC(=O)c2ccc(F)cc2)CC1 | inactive | –
O=c1[nH]c(=O)c2ccccc2o1 | inactive | –
Nc1ccc(S(=O)(=O)NC(=O)c2ccccc2)cc1 | inactive | –
CC(=O)Nc1ncc([N+](=O)[O-])s1 | 15.5 µM (active) | –
O=C(Nc1cccc(C2=NCCN2)c1)Nc1cccc(C2=NCCN2)c1 | – | 12% [at 23.6 µM] (inactive)
Cc1ccc(S(=O)(=O)NC(=O)NC2CCCCCCC2)cc1 | inactive | –
O=C(Oc1ccccc1C(=O)O)c1ccccc1O | inactive | –
